Assay results as given in PubChem BioAssay (Tox21).
Results filed as inconclusive are left out. A call without a number means that no potency is given here. A number with no mark means an inactive call. Activity calls are given as the source filed them. Calls come from the whole dose curve.

Experiment: p53 small molecule agonists, cell-based qHTS assay: qHTS cell viability counter screen (AID 1963581); note: nearly all actives have a fitted effect of over 45% in size
Conditions: p53RE-bla HCT-116 viability, ATP luminescence, 16 h; series mostly up to 66 µM
In short: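 Cells: HCT-116 with p53 response element-driven beta-lactamase. Treatment: 16 h, 37 C, compounds in DMSO. Read: CellTiter-Glo luminescence after 30 min RT.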

SMILES	Potency	activity change, negative = cytotoxicity
C=C(C)C(=O)OCCOCCOC(=O)C(=C)C	inactive	–
CCCC(=O)O[C@]1(C(=O)COC(=O)CC)CC[C@H]2[C@@H]3CCC4=CC(=O)CC[C@]4(C)[C@H]3[C@@H](O)C[C@@]21C	–	-11% [at 13.5 µM]
O=Cc1ccccc1Cl	inactive	–
CC(C)=CCCC(C)CC(=O)O (centres undefined)	inactive	–
CC(C)(COC(=O)c1ccccc1)COC(=O)c1ccccc1	inactive	–
CN(C)CCOC(=O)C(c1ccccc1)C1(O)CCCC1 (centres undefined)	inactive	–
CCCC(=O)O[C@]1(C(=O)CO)CC[C@H]2[C@@H]3CCC4=CC(=O)CC[C@]4(C)[C@H]3[C@@H](O)C[C@@]21C	inactive	–
CCCCCCCCCCCCCCCC(=O)OCC	inactive	–
CC(O)CN (centres undefined)	inactive	–
O=C(O)Cc1ccc(OCCNC[C@H](O)c2ccccc2)cc1	inactive	–
O=C(O)c1c(Cl)ccc(Cl)c1Cl	inactive	–
CC(=O)c1ccc([N+](=O)[O-])cc1	inactive	–
CCCCCCOC(=O)CCCCCCCC(=O)OCCCCCC	inactive	–
Cc1ccccc1N=C(N)N=C(N)N	inactive	–
